In the supplement of paper PMC10849652:
Of roughly 7,900 targets only a part is listed; those with a hit were picked by preference. About 0.6% of all pairs of compound and target were hits.

Legend:
Assay in all cases: log2 fold change, soluble protein after heating vs DMSO (PISA); higher = thermal stabilisation; K562 cells, 10 uM, 30 min; active = over 0.2 and 3.5 SD of the protein, either way, in both replicates (recomputed)
saracatinib = compound: CN1CCN(CCOc2cc(OC3CCOCC3)c3c(Nc4c(Cl)ccc5c4OCO5)ncnc3c2)CC1 [saracatinib]
In short: (§1)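 Soluble protein was defined as the supernatant after 21,000xg for 90 min. It came from K562 cells at 2×10^6 cells/mL given 10 μM compound for 30 min, heated in aliquots for 3 min across 48°C-58°C, pooled, and extracted in PBS with 0.5% NP-40 at 4°C, and was quantified by TMTpro 16plex LC-MS/MS with equalised channel sums. Thermal stability against control samples, from duplicates, is reported as log2 fold change.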

sotrastaurin = compound: CN1CCN(c2nc(C3=C(c4c[nH]c5ccccc45)C(=O)NC3=O)c3ccccc3n2)CC1 [sotrastaurin]
In short: as §1

alvocidib = compound: CN1CC[C@H](c2c(O)cc(O)c3c(=O)cc(-c4ccccc4Cl)oc23)[C@H](O)C1 [alvocidib]
In short: as §1

Tubastatin A = compound: CN1CCc2c(c3ccccc3n2Cc2ccc(C(=O)NO)cc2)C1 [Tubastatin A]
In short: as §1

[1] = compound: CNC(=O)C1=CC=CC=C1NC2=NC(=NC=C2Cl)NC3=C(C=C(C=C3)N4CCOCC4)OC
In short: as §1

defactinib = compound: CNC(=O)c1ccc(Nc2ncc(C(F)(F)F)c(NCc3nccnc3N(C)S(C)(=O)=O)n2)cc1 [defactinib]
In short: as §1

rucaparib = compound: CNCc1ccc(-c2[nH]c3cc(F)cc4c3c2CCNC4=O)cc1 [rucaparib]
In short: as §1

[2] = compound: CNc1nc(-c2ccc3c(N)n[nH]c3c2)cc(N2C[C@@H](C(=O)NC3CCCCC3)CC[C@H]2C)n1
In short: as §1

encorafenib = compound: COC(=O)N[C@@H](C)CNc1nccc(-c2cn(C(C)C)nc2-c2cc(Cl)cc(NS(C)(=O)=O)c2F)n1 [encorafenib]
In short: as §1

[3] = compound: COC(=O)[C@H](CCSC)NC(=O)C1=C(C=C(C=C1)NC[C@H](CS)N)C2=CC=CC=C2
In short: as §1

Measured: log2 fold change

CORO2A (UniProt Q92828)
Sequence of UniProt Q92828 (Q92828 whole entry, looked up): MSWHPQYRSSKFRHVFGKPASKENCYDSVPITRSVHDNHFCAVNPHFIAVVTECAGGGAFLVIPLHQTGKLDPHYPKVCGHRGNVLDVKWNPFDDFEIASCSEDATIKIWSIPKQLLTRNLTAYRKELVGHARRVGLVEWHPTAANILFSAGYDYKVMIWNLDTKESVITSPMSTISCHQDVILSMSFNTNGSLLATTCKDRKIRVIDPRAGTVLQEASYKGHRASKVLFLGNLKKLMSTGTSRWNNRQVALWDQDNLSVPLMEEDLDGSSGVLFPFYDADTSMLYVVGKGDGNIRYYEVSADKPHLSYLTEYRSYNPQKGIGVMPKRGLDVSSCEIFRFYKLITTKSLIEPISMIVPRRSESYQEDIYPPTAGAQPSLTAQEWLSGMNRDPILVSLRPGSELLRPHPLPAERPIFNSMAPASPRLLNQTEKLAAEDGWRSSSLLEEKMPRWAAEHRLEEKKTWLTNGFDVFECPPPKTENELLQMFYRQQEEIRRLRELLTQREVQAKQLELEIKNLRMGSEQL
inactive: saracatinib 0.016 | sotrastaurin 0.015 | alvocidib -0.021 | Tubastatin A -0.055 | [1] 0.053 | defactinib -0.015 | rucaparib -0.266 | [2] -0.097 | encorafenib 0.21 | [3] -0.028

C19orf54 (UniProt Q5BKX5)
inactive: saracatinib 0.049 | sotrastaurin -0.221 | alvocidib 0.178 | Tubastatin A 0.092 | [1] 0.002 | defactinib -0.136 | rucaparib 0.255 | [2] -0.108 | encorafenib 0.005 | [3] -0.031

CD55 isoform 7 (UniProt P08174)
inactive: saracatinib 0.06 | sotrastaurin -0.01 | alvocidib 0.03 | Tubastatin A 0.033 | [1] 0.012 | defactinib 0.007 | rucaparib 0.022 | [2] 0.028 | encorafenib -0.016 | [3] 0.039

COPS8 (UniProt Q99627)
Sequence of UniProt Q99627 (Q99627 whole entry, looked up): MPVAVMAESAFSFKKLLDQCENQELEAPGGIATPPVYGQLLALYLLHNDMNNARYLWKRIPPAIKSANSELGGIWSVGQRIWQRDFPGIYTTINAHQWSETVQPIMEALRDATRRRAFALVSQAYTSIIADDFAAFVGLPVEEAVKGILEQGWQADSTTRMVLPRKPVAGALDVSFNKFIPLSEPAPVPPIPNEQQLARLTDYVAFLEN
inactive: saracatinib -0.013 | sotrastaurin -0.052 | alvocidib -0.071 | Tubastatin A -0.025 | [1] -0.039 | defactinib -0.03 | rucaparib -0.015 | [2] 0.018 | encorafenib 0.011 | [3] -0.021

CNN3 (UniProt Q15417)
Sequence of UniProt Q15417 (Q15417 whole entry, looked up): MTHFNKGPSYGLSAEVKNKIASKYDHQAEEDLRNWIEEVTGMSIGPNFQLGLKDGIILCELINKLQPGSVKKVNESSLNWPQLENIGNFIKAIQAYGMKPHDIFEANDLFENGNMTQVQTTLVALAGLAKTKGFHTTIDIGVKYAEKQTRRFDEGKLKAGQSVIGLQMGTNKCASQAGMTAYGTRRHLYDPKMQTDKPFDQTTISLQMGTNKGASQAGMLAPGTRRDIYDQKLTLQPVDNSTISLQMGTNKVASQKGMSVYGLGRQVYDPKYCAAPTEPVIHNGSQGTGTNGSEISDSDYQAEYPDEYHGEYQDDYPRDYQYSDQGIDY
inactive: saracatinib 0.063 | sotrastaurin -0.122 | alvocidib -0.017 | Tubastatin A 0.02 | [1] 0.036 | defactinib -0.13 | rucaparib 0.048 | [2] 0.008 | encorafenib 0.009 | [3] 0

COMMD2 (UniProt Q86X83)
Sequence of UniProt Q86X83 (Q86X83 whole entry, looked up): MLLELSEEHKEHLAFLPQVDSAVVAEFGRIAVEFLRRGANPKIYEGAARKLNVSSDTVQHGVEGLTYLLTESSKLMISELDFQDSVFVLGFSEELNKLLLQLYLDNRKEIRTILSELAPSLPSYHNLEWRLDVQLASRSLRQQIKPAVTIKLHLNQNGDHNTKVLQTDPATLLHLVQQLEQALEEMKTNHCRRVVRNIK
inactive: saracatinib -0.17 | sotrastaurin 0.043 | alvocidib -0.078 | Tubastatin A 0.179 | defactinib -0.088 | rucaparib 0.034 | [2] 0.039 | encorafenib -0.005 | [3] 0.012
active: [1] 0.411

CDKN2AIP (UniProt Q9NXV6)
inactive: saracatinib 0.057 | sotrastaurin 0.023 | alvocidib 0.018 | Tubastatin A 0.013 | [1] 0.052 | defactinib 0.055 | rucaparib -0.055 | [2] 0.033 | encorafenib 0.02 | [3] -0.029

CCDC59 (UniProt Q9P031)
inactive: saracatinib -0.222 | sotrastaurin 0.023 | alvocidib 0.267 | Tubastatin A 0.127 | [1] 0.007 | defactinib 0.309 | rucaparib 0.029 | [2] 0.05 | encorafenib 0.026 | [3] -0.015

CLCN3 (UniProt P51790)
inactive: saracatinib 0 | sotrastaurin 0.021 | alvocidib -0.048 | Tubastatin A -0.14 | [1] 0.019 | defactinib 0.004 | rucaparib -0.055 | [2] -0.057 | encorafenib 0.021 | [3] -0.06

CMTM3 (UniProt Q96MX0)
Sequence of UniProt Q96MX0 (Q96MX0 whole entry, looked up): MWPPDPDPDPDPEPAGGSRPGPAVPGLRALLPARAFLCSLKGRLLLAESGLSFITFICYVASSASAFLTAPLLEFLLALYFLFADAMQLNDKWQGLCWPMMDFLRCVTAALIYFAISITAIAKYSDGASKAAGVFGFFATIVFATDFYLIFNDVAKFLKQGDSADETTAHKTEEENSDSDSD
inactive: saracatinib -0.006 | sotrastaurin -0.01 | alvocidib -0.022 | Tubastatin A -0.012 | [1] -0.019 | defactinib -0.096 | rucaparib 0.129 | [2] -0.075 | encorafenib -0.072 | [3] 0.05

CLN8 (UniProt Q9UBY8)
Sequence of UniProt Q9UBY8 (Q9UBY8 whole entry, looked up): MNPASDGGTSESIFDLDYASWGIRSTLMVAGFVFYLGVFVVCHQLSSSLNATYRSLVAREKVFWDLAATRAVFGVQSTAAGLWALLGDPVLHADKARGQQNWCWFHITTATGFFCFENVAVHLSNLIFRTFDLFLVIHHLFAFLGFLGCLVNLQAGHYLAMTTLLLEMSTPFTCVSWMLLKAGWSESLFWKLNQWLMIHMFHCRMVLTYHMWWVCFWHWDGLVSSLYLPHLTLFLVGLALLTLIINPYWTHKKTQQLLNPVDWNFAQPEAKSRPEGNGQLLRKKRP
inactive: saracatinib 0.073 | sotrastaurin 0.107 | alvocidib 0.061 | Tubastatin A -0.225 | [1] 0.022 | defactinib -0.062 | rucaparib -0.061 | [2] -0.292 | encorafenib -0.117 | [3] 0.05

CHKA (UniProt P35790)
Sequence of UniProt P35790 (P35790 whole entry, looked up): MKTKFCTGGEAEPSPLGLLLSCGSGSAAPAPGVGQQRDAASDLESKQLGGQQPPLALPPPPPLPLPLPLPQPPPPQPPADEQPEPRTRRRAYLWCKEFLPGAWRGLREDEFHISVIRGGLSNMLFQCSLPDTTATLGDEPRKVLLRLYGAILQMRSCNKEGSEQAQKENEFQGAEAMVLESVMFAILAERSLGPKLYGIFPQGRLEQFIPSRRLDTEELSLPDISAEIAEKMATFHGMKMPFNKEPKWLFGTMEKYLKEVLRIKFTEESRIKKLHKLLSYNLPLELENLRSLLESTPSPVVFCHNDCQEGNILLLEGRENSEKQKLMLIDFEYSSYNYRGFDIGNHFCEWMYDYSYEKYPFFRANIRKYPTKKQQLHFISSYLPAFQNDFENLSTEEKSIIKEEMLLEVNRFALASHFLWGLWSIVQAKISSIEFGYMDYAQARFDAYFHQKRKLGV
inactive: saracatinib 0.028 | sotrastaurin 0.107 | alvocidib 0.064 | Tubastatin A 0.148 | [1] -0.033 | defactinib 0.006 | rucaparib 0.046 | [2] -0.027 | encorafenib -0.107 | [3] 0.056

CHCHD4 isoform 2 (UniProt Q8N4Q1)
inactive: saracatinib 0.277 | sotrastaurin 0.003 | alvocidib -0.14 | Tubastatin A 0.061 | [1] 0.199 | defactinib -0.049 | rucaparib -0.007 | [2] 0.202 | encorafenib -0.046 | [3] -0.034

CCNH (UniProt P51946)
inactive: saracatinib 0.094 | sotrastaurin -0.019 | alvocidib -0.014 | Tubastatin A -0.001 | [1] -0.037 | defactinib -0.037 | rucaparib 0.036 | [2] -0.044 | encorafenib -0.031 | [3] 0.033

CPT2 (UniProt P23786)
inactive: saracatinib -0.089 | sotrastaurin -0.136 | alvocidib -0.062 | Tubastatin A 0.032 | [1] 0.147 | defactinib -0.164 | rucaparib -0.096 | [2] 0.363 | encorafenib -0.074 | [3] -0.057

CNN2 (UniProt Q99439)
Sequence of UniProt Q99439 (Q99439 whole entry, looked up): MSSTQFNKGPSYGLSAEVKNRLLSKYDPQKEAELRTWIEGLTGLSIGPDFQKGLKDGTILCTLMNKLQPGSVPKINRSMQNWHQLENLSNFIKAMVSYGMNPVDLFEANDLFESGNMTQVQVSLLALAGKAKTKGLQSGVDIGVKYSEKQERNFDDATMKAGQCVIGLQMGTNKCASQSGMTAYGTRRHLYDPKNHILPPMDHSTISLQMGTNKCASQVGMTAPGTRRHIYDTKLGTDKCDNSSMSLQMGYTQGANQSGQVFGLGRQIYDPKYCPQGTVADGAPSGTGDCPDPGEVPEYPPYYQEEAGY
inactive: saracatinib 0.004 | sotrastaurin -0.161 | alvocidib -0.024 | Tubastatin A 0 | [1] -0.003 | defactinib -0.087 | rucaparib -0.008 | [2] -0.077 | encorafenib 0.023 | [3] 0

CRK (UniProt P46108)
active: saracatinib -0.768
inactive: sotrastaurin 0 | alvocidib -0.032 | Tubastatin A 0.092 | [1] -0.003 | defactinib -0.056 | rucaparib -0.025 | [2] -0.006 | encorafenib 0.021 | [3] -0.024

COCH (UniProt O43405)
inactive: saracatinib 0.126 | sotrastaurin 0.01 | alvocidib 0.029 | Tubastatin A -0.036 | [1] 0.031 | defactinib 0.1 | rucaparib 0.011 | [2] -0.139 | encorafenib -0.074 | [3] 0.05

CDK11B (UniProt P21127)
inactive: saracatinib -0.039 | sotrastaurin 0.035 | alvocidib 0.157 | Tubastatin A 0.137 | [1] -0.098 | defactinib -0.162 | rucaparib -0.323 | [2] -0.052 | encorafenib 0.077 | [3] -0.039

CIZ1 (UniProt Q9ULV3)
inactive: saracatinib 0.046 | sotrastaurin -0.075 | alvocidib -0.074 | Tubastatin A 0.102 | [1] -0.11 | defactinib -0.117 | rucaparib 0.027 | [2] -0.109 | encorafenib -0.038 | [3] -0.001

CDK8 (UniProt P49336)
Sequence of UniProt P49336 (P49336 whole entry, looked up): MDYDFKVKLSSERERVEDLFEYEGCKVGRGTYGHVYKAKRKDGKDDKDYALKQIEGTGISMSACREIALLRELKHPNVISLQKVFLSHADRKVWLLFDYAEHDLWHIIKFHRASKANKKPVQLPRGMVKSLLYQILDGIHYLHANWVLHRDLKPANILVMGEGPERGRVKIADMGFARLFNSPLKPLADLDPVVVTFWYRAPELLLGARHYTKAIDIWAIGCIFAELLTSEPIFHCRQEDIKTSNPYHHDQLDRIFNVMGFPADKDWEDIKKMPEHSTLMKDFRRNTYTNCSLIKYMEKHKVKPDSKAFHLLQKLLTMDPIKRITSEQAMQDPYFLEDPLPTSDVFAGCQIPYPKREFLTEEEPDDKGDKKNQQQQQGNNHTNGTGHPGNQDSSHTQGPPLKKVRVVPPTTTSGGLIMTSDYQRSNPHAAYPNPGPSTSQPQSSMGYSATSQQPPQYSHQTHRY
inactive: saracatinib -0.006 | sotrastaurin 0.074 | Tubastatin A -0.1 | [1] 0.053 | defactinib -0.059 | rucaparib 0.192 | [2] 0.018 | encorafenib -0.002 | [3] 0.064
active: alvocidib 0.66

CHERP (UniProt Q8IWX8)
inactive: saracatinib 0.045 | sotrastaurin -0.167 | alvocidib -0.143 | Tubastatin A 0.119 | [1] -0.006 | defactinib -0.29 | rucaparib 0.022 | [2] -0.046 | encorafenib 0.058 | [3] 0.002

CRMP1 isoform 2 (UniProt Q14194)
Sequence of UniProt Q14194 (Q14194 whole entry, looked up): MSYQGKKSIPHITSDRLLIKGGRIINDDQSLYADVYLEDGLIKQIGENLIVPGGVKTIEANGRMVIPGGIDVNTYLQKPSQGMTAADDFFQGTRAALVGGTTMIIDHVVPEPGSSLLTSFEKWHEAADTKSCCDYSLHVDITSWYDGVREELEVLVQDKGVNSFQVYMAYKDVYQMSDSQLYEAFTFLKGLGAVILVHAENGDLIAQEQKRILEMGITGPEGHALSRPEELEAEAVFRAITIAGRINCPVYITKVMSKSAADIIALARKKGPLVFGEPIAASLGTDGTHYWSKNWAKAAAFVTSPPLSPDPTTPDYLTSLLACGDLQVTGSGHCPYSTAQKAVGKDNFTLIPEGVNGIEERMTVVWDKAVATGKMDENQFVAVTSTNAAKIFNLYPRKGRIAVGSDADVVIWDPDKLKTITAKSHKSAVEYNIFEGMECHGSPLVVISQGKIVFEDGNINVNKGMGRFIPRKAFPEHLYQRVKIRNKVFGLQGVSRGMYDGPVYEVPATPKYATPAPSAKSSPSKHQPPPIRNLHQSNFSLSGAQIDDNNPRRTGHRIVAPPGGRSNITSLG
inactive: saracatinib -0.059 | sotrastaurin 0.107 | alvocidib -0.052 | Tubastatin A 0.025 | [1] 0.024 | defactinib -0.149 | [2] -0.041 | [3] 0.025

CASP8 isoform 9 (UniProt Q14790)
inactive: saracatinib -0.032 | sotrastaurin -0.019 | Tubastatin A 0.115 | [1] 0.053 | defactinib -0.1 | rucaparib 0.011 | [2] 0.04 | encorafenib 0.044 | [3] 0.037

CSNK1A1 (UniProt P48729)
Sequence of UniProt P48729 (P48729 whole entry, looked up): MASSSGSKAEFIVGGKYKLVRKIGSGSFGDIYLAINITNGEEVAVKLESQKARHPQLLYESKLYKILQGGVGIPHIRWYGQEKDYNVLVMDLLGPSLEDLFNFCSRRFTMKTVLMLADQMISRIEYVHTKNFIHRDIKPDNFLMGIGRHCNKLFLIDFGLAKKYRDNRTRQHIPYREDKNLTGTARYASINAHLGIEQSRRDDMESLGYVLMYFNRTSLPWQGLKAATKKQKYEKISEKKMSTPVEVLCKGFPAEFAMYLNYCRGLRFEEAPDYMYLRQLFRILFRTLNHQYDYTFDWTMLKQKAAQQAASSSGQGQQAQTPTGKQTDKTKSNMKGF
inactive: saracatinib -0.028 | sotrastaurin 0.011 | alvocidib 0.146 | Tubastatin A 0.115 | defactinib 0.058 | rucaparib 0.128 | [2] 0.042 | encorafenib 0.037 | [3] -0.016

CBS (UniProt P35520)
inactive: saracatinib -0.009 | sotrastaurin 0.011 | alvocidib -0.035 | Tubastatin A -0.069 | [1] -0.021 | defactinib 0.003 | rucaparib -0.061 | [2] -0.03 | encorafenib -0.001 | [3] -0.013

CDK17 isoform 2 (UniProt Q00537)
inactive: saracatinib 0.008 | sotrastaurin -0.036 | [1] -0.017 | defactinib 0.11 | rucaparib 0.494 | [2] 0.06 | encorafenib -0.027 | [3] 0.014
active: alvocidib 0.602

CCDC167 (UniProt Q9P0B6)
Sequence of UniProt Q9P0B6 (Q9P0B6 whole entry, looked up): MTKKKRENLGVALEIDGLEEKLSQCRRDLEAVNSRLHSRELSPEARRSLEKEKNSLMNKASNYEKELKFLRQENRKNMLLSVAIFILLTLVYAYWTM
inactive: saracatinib -0.05 | sotrastaurin -0.018 | alvocidib 0.061 | Tubastatin A -0.063 | [1] -0.006 | rucaparib 0.021 | [2] 0.104 | encorafenib -0.037

CRTC1 isoform 2 (UniProt Q6UUV9)
Sequence of UniProt Q6UUV9 (Q6UUV9 whole entry, looked up): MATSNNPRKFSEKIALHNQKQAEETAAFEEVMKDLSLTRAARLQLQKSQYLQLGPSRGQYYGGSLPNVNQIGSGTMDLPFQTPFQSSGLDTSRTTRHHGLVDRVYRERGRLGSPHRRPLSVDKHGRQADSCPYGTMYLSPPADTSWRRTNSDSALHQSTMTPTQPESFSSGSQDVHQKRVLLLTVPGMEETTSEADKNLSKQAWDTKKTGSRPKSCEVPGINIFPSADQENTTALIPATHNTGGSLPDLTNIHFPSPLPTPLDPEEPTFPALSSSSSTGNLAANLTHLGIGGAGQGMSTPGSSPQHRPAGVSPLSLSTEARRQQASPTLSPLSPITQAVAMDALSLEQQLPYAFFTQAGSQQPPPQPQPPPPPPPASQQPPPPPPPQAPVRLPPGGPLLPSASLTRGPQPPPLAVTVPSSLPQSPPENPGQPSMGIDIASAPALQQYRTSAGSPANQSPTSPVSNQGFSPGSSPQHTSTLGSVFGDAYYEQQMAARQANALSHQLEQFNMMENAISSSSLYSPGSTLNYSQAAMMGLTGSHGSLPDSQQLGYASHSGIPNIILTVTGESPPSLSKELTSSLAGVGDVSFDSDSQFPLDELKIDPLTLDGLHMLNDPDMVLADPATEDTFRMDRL
inactive: saracatinib -0.026 | sotrastaurin 0.011 | Tubastatin A -0.009 | [1] -0.101 | defactinib -0.021 | [2] -0.062 | [3] 0.009

C6orf120 (UniProt Q7Z4R8)
Sequence of UniProt Q7Z4R8 (Q7Z4R8 whole entry, looked up): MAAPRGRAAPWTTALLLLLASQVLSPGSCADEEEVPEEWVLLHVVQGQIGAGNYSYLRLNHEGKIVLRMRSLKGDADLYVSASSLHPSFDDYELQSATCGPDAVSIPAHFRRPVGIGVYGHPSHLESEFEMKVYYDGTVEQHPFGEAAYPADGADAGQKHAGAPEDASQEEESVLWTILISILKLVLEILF
inactive: saracatinib -0.097 | sotrastaurin 0.008 | Tubastatin A 0.041 | [1] -0.145 | defactinib 0.024 | rucaparib 0.127 | [2] 0.041 | encorafenib 0.074 | [3] -0.045
